This note sets out measurements from PubChem BioAssay AID1347426 (Functional Genomics Laboratory (NCATS/FGL), 2020).

Among all 31,000 sequences or so, about 1,400 (4.5%) were called active.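 How the source made its calls: active means median seed-adjusted z-score above 1 or below -1; inactive means the rest.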 Only a selection was taken, and actives are over-represented in it overall.

A short description of this assay: Novel Modifiers of Survival Motor Neuron (SMN) Protein: Gene Identification via Genome-wide siRNA Screen.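 Further: luminescence tracks full-length SMN protein made from the SMN2 reporter.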 As to conditions: HEK293T SMN2-luciferase reporter, siRNA knockdown, 72 h; actives lie on both sides. In a few lines: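 Luciferase signal, proportional to full-length SMN made from an SMN2 cDNA reporter in stable HEK293T cells, was read 72 h after siRNA reverse transfection. Values were expressed as MAD scores after non-targeting-control normalization and log10 conversion; seed analysis flagged off-targets.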
Background: A reporter such as luciferase makes a cellular process visible.
Take GGAAAUUGCUUACAGGAAATT against ARSJ: the median seed-adjusted z-score is -0.0978 (inactive). Regarding GAAUCUUGCCCGUCUAUAATT against RSC1A1, the median seed-adjusted z-score was 0.438 (inactive). As to GUUGUGGUCUGAUCAGUUATT against TUBA1A, the median seed-adjusted z-score was 0.284 (inactive). In the case of GGACAGGAAGAUACAAGAATT against GPR113 it was -0.434 (inactive); in that of CAGUACUACGUGAAACUGATT against BAT1, -1.49 (active). With CGACUACUACUACCCUGAUTT against CCR8 the figure was -0.206 (inactive); with GAAAGAUGGUGUUGACUUUTT against ALDOB, -1.34 (active); with CACUGGAUUUGAGAGGUUATT against ABHD7, -0.301 (inactive). With GAGUGGACAUUCUAAUCAATT against RDH13, the median seed-adjusted z-score is 0.208 (inactive). In the case of GGGCAGAAUUGGAAUGCGATT against CNTNAP4 it was -0.414 (inactive); in that of GGAUGUGGUAGUACAGAAATT against PSMD2, -1.44 (active); in that of CCACCUAUUUGCACAAGGATT against POMT2, -0.614 (inactive). For GGCCGCUGCUUGUUUGUCATT against SLC13A3, the median seed-adjusted z-score is 0.0434 (inactive). Consider GGUUUUUCAAGUACGAAAATT against RPS6KB1, for which the median seed-adjusted z-score is 1.4 (active). With GGACCACAAGGGAAUACAATT against KHDRBS1 the figure was 0.0916 (inactive); with UCUUAUCCUUUGUCGCAGATT against LMO3, 0.496 (inactive); with GCCUAUGAUUUAGGACUAATT against MNDA, 0.232 (inactive). With UGAAUUACCUGGACCGUUUTT against CCND2 the figure was -0.819 (inactive). For the sequence GGAGGAUAGCAGCAGAAGATT against ATP5I, the median seed-adjusted z-score was -0.871 (inactive). In the case of GAAACAUCUGGUGCUAUUATT against KREMEN2 it was -0.0883 (inactive). In the case of CAUUUAGUGUACAUUCAAATT against ZNF665 it was 1.13 (active).

As to CGCUACCUGUCCCUGUAUATT against GPR6, the median seed-adjusted z-score is 0 (inactive).

For the sequence GCUUUUGCAUGGAUGUGCATT against ELTD1, the median seed-adjusted z-score was 0.387 (inactive). In the case of CCGCGCAGUUCAUCUCAAATT against SNX15 it was -0.152 (inactive); in that of GCUUUAUGCUGCUAAGGCATT against PGD, -1.55 (active); in that of GGAUAGCUAAAGAAAUUCATT against IMPA1, -0.295 (inactive). Take GGAUCAGUAUGGGCAAAGATT against CALB1: the median seed-adjusted z-score was 0.191 (inactive). As to GCAACUCAAAGGUGAUAAATT against CCNK, the median seed-adjusted z-score was -0.717 (inactive). In the case of GGAAAGAGAACGAAUCGAATT against PPM1D it was -0.66 (inactive); in that of AGACGUACCGAGAGGAGUATT against PLA2G2F, 0.508 (inactive); in that of GGAUCAACCGCUGCUUGAATT against HELT, -0.192 (inactive). With CAUUCACGAUCUUCCCGUATT against MYO16 the figure was -0.072 (inactive); with CUAUGGACAUGUCAAUUGUTT against CCNA2, 0.136 (inactive). As for CAGACUUGCUUAAUAGUAATT against ZFP1, the median seed-adjusted z-score is 0.0391 (inactive). With GGGCACGGGUGAUAUGAAUTT against CTDP1 the figure was -2.29 (active). For GCACGGUAAUUUUGACAGUTT against CD302, the median seed-adjusted z-score was 0.0818 (inactive). In the case of GGAUGGGCCUUGAAGCCUUTT against GPR97 it was -0.0155 (inactive); in that of CCGAGAGUAUGUCGACUUATT against CBFB, -0.0379 (inactive). Turning to GUGAUGUCAUUAGGCAGAATT against CRIP3, the median seed-adjusted z-score is 1.7 (active).

For GCAUUCAUCACUUCGAAAATT against BNC2, the median seed-adjusted z-score is -0.0556 (inactive). In the case of GGCUCUCAGAUUGUUGACATT against GABARAPL2 it was 0.528 (inactive); in that of GCAUUUGUUUGGGUUGCGATT against MTF2, 0 (inactive). In the case of GCAGAGAAAAUAUAACUGATT against NPHP1, the median seed-adjusted z-score is -0.0667 (inactive). CAGAGAAACGAGUCUUUAATT against ST6GALNAC5: the median seed-adjusted z-score is -0.0321 (inactive). As for UCCUAAAUGUGACCCGGUATT against ZMYND19, the median seed-adjusted z-score is 0.369 (inactive). For the sequence GCAAGUUAGUGGAUUAAAATT against FOXP1, the median seed-adjusted z-score was -0.198 (inactive). In the case of CGCAACUCUUUACACCGUATT against SAMHD1, the median seed-adjusted z-score was -1.33 (active). In the case of GAACUAGGAGAUACAAUAUTT against ELOVL6, the median seed-adjusted z-score was 0.742 (inactive).

For the sequence ACUUGAAUCUUAGCAUUCATT against RAD9A, the median seed-adjusted z-score is -0.0564 (inactive). With GGAGAUUCACGAGCUGCGATT against EGFL8, the median seed-adjusted z-score is 0.365 (inactive). CGUUGUCACUGAGAUCACATT against AVIL: the median seed-adjusted z-score is -0.127 (inactive).

For the sequence CGGCUAGAAGAGGAACAGATT against LSG1, the median seed-adjusted z-score was 1.31 (active).

Turning to GCCCAUGUCCCAAAUCACATT against PDE4A, the median seed-adjusted z-score was -0.147 (inactive). In the case of AAUCGCUCAUGGUUUUUAATT against LRFN3 it was 0.483 (inactive); in that of GGGUUAGACGGAUACAAGATT against LILRA2, -0.103 (inactive).

As to GUGCGAAGGUUUUUAAUCATT against ZNF816A, the median seed-adjusted z-score is 0.39 (inactive). In the case of GCAAGUACCUGUAAUUGAATT against KLF3 it was 0.628 (inactive); in that of CUCUACACCGUGUACAUCATT against CHRM4, -0.856 (inactive).

For CGAAAACAGGAGAUCAUUATT against CAMK2G, the median seed-adjusted z-score is -0.107 (inactive). As to CCGUUUUGGUGAGUCAACATT against RANBP2, the median seed-adjusted z-score is 1.53 (active). As for GCUCCAAAUGGAGAGUGUATT against PRKCDBP, the median seed-adjusted z-score is 0.244 (inactive). With CCAGGCUAUUUGUACCGAUTT against CCR6 the figure was 0.103 (inactive).

In the case of GGUUCUAACUUCGAAAAAUTT against DNAJC8, the median seed-adjusted z-score is -1.62 (active). With AGACUUUGUUGUUACACUUTT against SYPL1 the figure was -0.457 (inactive). For GGGUAAACGAUUCCAGCAATT against N-PAC, the median seed-adjusted z-score is 0.0542 (inactive).

Turning to UACCUGUGGUCAUUCCUUATT against HHATL, the median seed-adjusted z-score was 0.497 (inactive). As to CCGUUGCUCUAUCUUCGUATT against SETBP1, the median seed-adjusted z-score is 0.0232 (inactive). For GGGUAAUUGGAACAUGUUUTT against RCN3, the median seed-adjusted z-score was -2.44 (active). In the case of GAAGGUUUCUGUGCCCUCATT against SLC4A9 it was 0 (inactive); in that of ACAACUUCGUUUUCGGUCATT against TUBB2C, 0 (inactive). In the case of CCUUCACACGUACCACAAATT against TEKT2, the median seed-adjusted z-score is -0.349 (inactive). For GCAAGGCUAUUAUAGAUCATT against CTNNA3, the median seed-adjusted z-score is 0.249 (inactive). In the case of GACCAAAAUUUGGAUACAATT against CTSL2 it was -1.04 (active). With CUAAGAGACUAAAUGCAAATT against SUCLG2 the figure was -0.619 (inactive); with CAACAGCAAUUACACCGAUTT against TMPRSS13, 0.0584 (inactive). With GAACUGGGCGAGUAUUACATT against SUPT5H the figure was -4.02 (active); with AGCAGAAGAAGUUCAAAUATT against P2RX1, 0.908 (inactive). Take GCUUUGAGGAAAAUCCGAATT against SLC26A3: the median seed-adjusted z-score was -0.506 (inactive). On to CAGUGAAAAGUGACGCGGATT against DZIP1, for which the median seed-adjusted z-score is -0.138 (inactive).

CACAGUGUUUGAGAACUAUTT against RHOA: the median seed-adjusted z-score is -0.219 (inactive). In the case of CGAGUAUGGUUUCCGCAAATT against UHMK1 it was -0.269 (inactive); in that of CCAGAUAAAUCUAUAGCAATT against RCOR1, -1.13 (active). Take GGCAGGAAGUCAAACCUAUTT against KLK2: the median seed-adjusted z-score was 0.0716 (inactive). Turning to CGACCCUCAGAAUGAUAAATT against ARPC3, the median seed-adjusted z-score was -0.237 (inactive). As for GCCUUGAUGCUGAUCAUCATT against MEP1B, the median seed-adjusted z-score was 1.46 (active). On to GAAUAUAACCUGCCGCUUUTT against CD44, for which the median seed-adjusted z-score was 0 (inactive).

For the sequence GACCCACAAAUAUACCAUUTT against SMAP1, the median seed-adjusted z-score was -0.201 (inactive). Take GUACCUUUUCCAAACCAAATT against SETD8: the median seed-adjusted z-score was -1.52 (active). Turning to CGAUGUAUGACGAGGAAAATT against BTNL3, the median seed-adjusted z-score was 0 (inactive). As for CCAACAUACUAGUCAAUAATT against EFTUD1, the median seed-adjusted z-score was -1.39 (active). In the case of GAGAAAAAGCGGAUCAAGATT against GRK6 it was -0.862 (inactive); in that of CUACUGGAGCAACACUGUATT against NDUFA4, 0 (inactive); in that of GCAUCACGCUCUCGAAGCATT against PTBP1, 0.578 (inactive). As for GAAUCCACCUUCGACCUGATT against HMX1, the median seed-adjusted z-score is 1.3 (active).

In the case of GAUCAUCCCUUGUCUCUUUTT against CHRNA6, the median seed-adjusted z-score is 0.21 (inactive). In the case of GGAGCACAGAGGCUCAGAATT against TNFRSF13B it was 0.152 (inactive); in that of GUCUAAAUCUCGUUCCAAATT against SRrp35, -0.0574 (inactive); in that of CUACCGAGAUUUUAGAUGATT against POLE, -1.55 (active). With CGCUUGGAGAGGCUACAAATT against FXR2 the figure was -0.133 (inactive); with GCUUCUCUUUGAAUACCCATT against KCNA2, -1.03 (active).

In the case of GGCCGGAGAUUAUCCUCAATT against MIXL1, the median seed-adjusted z-score was -0.204 (inactive). GCAACUUCCUAGAACUGUUTT against PCYT1B: the median seed-adjusted z-score was 0.177 (inactive). With AGCUCAACCGGUUUAAUAATT against SLC9A1 the figure was 0 (inactive); with UGCUCUCUGUUGCAUUGAATT against IAPP, -0.157 (inactive); with “CUUCCAAUGUUAAUGGACATT against VHLL”, -0.0852 (inactive). In the case of CCAACCACCAGAUCUAUGATT against LBX1 it was -0.36 (inactive); in that of GCUCUUCUAGACAUCGAUATT against NUBP1, -0.0975 (inactive).

Consider UGACCACACUUCUCAGCUATT against IL9R, for which the median seed-adjusted z-score was -1.33 (active). With CAUGAUCUCCGGCUACCUATT against SLCO2B1 the figure was 0.289 (inactive).
